This is part of a sample that, as a whole, favours compounds with a hit. Of some 83,000 tested, about 20% had one in any assay.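 96-well plates, one dose, 48 hours. Percent growth reported; active if below 10.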 Values without a mark were called inactive. Activity calls are given as the source filed them.
Columns and labels:
Test in all cases: NCI-60 one-dose screen, 48 h (100 = growth as untreated, 0 = no growth, -100 = all killed)
Details in all cases: 10 µM unless noted
SK-MEL-2 melanoma = test system: SK-MEL-2 melanoma
EKVX NSCLC = test system: EKVX NSCLC
UO-31 renal = test system: UO-31 renal
TK-10 renal = test system: TK-10 renal
ACHN renal = test system: ACHN renal
CAKI-1 renal = test system: CAKI-1 renal
A498 renal = test system: A498 renal
CCRF-CEM leukemia = test system: CCRF-CEM leukemia
MOLT-4 leukemia = test system: MOLT-4 leukemia
SN12C renal = test system: SN12C renal

SMILES | growth (SK-MEL-2 melanoma) | growth (EKVX NSCLC) | growth (UO-31 renal) | growth (TK-10 renal) | growth (ACHN renal) | growth (CAKI-1 renal) | growth (A498 renal) | growth (CCRF-CEM leukemia) | growth (MOLT-4 leukemia) | growth (SN12C renal) [%]
NC(=NCCCOc1ccc(Cl)cc1)Nc1ccc(C(F)(F)F)cc1 | 41.3% | 50.5% | 37.1% | 76.1% | 9.43% (active) | 60.5% | 35% | 3.2% (active) | 4.99% (active) | 
COc1cc2c(cc1O)CC[C@@H]1[C@@H]2CC[C@]2(C)[C@@H](NCCN(C)C)CC[C@@H]12 | -95.7% (active) | -82.8% (active) | -84.1% (active) | -95.8% (active) | -92.8% (active) | -95.9% (active) | -79.3% (active) | -71.8% (active) | -71.8% (active) | 
CC(C)(CCCN=C(N)Nc1ccc(Cl)cc1)c1ccc(F)cc1 | 94.6% | 71.7% | 58.5% | 72.4% | 67.4% | 74.7% | 77.6% | 53.7% | 37.7% | 
NC(=NC1C2CC3CC(C2)CC1C3)Nc1ccc(I)cc1 (stereo not drawn) | 50.3% | 32.2% | 18.6% | 43.5% | 7.41% (active) | 18% | -12.5% (active) | 8.16% (active) | 5.63% (active) | 
Cc1nc(Nc2ccc(F)c(Cl)c2)sc1C(=O)O | 10.7% | 8.63% (active) | -8.39% (active) | 21% | 11.2% | 8.86% (active) | -26.2% (active) | 9.7% (active) | 6.93% (active) | 
CNC(=O)c1cc(Oc2ccc(NC(=O)Nc3ccc(Cl)c(OC(F)(F)F)c3)c(F)c2)ccn1 | 14.4% | 26.2% | 23% | 37.3% | 28.2% | 45.8% | 36.9% | 30.1% | 20.2% | 
O=c1oc2c(C(F)(F)F)cccc2cc1-c1csc(Nc2ccc(OCCF)cc2)n1 | 18% | 38% | 40.3% | 59.7% | 23.2% | 12.2% | -9.67% (active) | 5.28% (active) | 15.8% | 
N#CN1CCC[C@H]1C(=O)N1CCc2c(-c3[nH]nc4ncccc34)cccc21 | 3.74% (active) | 14.6% | 2.24% (active) | -15.6% (active) | 6.01% (active) | -32.8% (active) | -36.5% (active) | 17.5% | 7.28% (active) | 
COc1ccc(CN2c3ccccc3Oc3ccccc32)cc1O | -6.69% (active) | 35% | 32.5% | 64.4% | 36.1% | 39.4% | 106% | 12.5% | 24.9% | 
CCOc1ccc(-n2nc(C(=O)Nc3cc(OC)c(OC)c(OC)c3)nc2-c2cc(OC)c(OC)c(OC)c2)cc1 | 85.6% | 96.1% | 52.6% | 104% | 85.7% | 77.4% | 67.3% | 66.5% | 67.5% | 
CCC#CC[C@H](O)C/C=C1/C(=O)C=C[C@@H]1C/C=C\CCCC(=O)OC | -35.8% (active) | 23.7% | -65.4% (active) | 2.33% (active) | -82.8% (active) | -18.3% (active) | 95.7% | -8.8% (active) | 1.17% (active) | 
O=c1cc(/C(=C2/C=CC=N2)c2ccc[nH]2)c2cc(Cl)ccc2o1 | 62.4% | 44.8% | 41% | 63% | 48% | 55.7% | 10.8% | 28.3% | 7.2% (active) | 
CNC(=O)c1cc(Oc2ccc(NC(=O)Nc3ccc(Cl)c(SC)c3)c(F)c2)ccn1 | 21.6% | 32.4% | 42.6% | 55.3% | 52.6% | 70.1% | 41.3% | 40.7% | 22.8% | 
CC/C=C\C[C@H](O)C/C=C1/C(=O)C=C[C@@]1(C)C/C=C\CCCC(=O)OC | 103% | 104% | 92.1% | 95.9% | 101% | 96.9% | 97.3% | 108% | 94.4% | 
O=c1cc(CSc2nnc(SCc3cc(=O)oc4c3ccc3ccccc34)o2)c2ccc3ccccc3c2o1 | 87.8% | 94.7% | 81.2% | 98.8% | 102% | 97.4% | 98.9% | 105% | 98% | 
CC/C=C\C[C@H]1C/C=C2/C(=O)C=C[C@H]2C/C=C\CCCC(=O)O1 | 21.4% | 45% | 55.5% | 29.6% | -67.7% (active) | 25.2% | 79.5% | -6.1% (active) | 14.3% | 
CCOc1ccc(-n2nc(C(=O)Nc3ccccc3)nc2-c2cc(OC)c(OC)c(OC)c2)cc1 | 37.7% | 53.2% | 37.7% | 72.4% | 62.8% | 51.6% | 10.3% | 50.8% | 42.9% | 

SMILES | growth (SK-MEL-2 melanoma) | growth (EKVX NSCLC) | growth (UO-31 renal) | growth (TK-10 renal) | growth (ACHN renal) | growth (CAKI-1 renal) | growth (A498 renal) | growth (CCRF-CEM leukemia) | growth (MOLT-4 leukemia) | growth (SN12C renal) [%]
CCCCCCN(CCCCCC)C(=N)c1ccnc2ccccc12 |  | 84.5% | 36.5% | 73.4% | 53.2% |  | 37.2% | -4.39% (active) | 48.8% | 71.9
N#Cc1cnn(-c2nc3c(Cl)cccc3s2)c1N |  |  | 83.2% | 92.7% | 67.4% | 82.8% | 97.1% | 91.1% | 92.4% | 88.5
c1ccc(-c2cc3n4c(-c5ccccc5)nn(-c5ccccc5)c4cnc-3n2)cc1 | 72.6% |  | 60.7% | 24.5% | 68.2% | 59.5% | 78.1% | 86.4% | 88.9% | 62.6
CCN(CC)c1ccc(-c2cc(-c3cc(OC)c(OC)c(OC)c3)nc(N3CCOCC3)c2C#N)cc1 |  | 36.3% | 5.65% (active) | 49.4% | 19.5% | 1.28% (active) | 34.5% |  | 18.8% | 36.4
COc1cccc2c1C(=O)c1c(O)c3c(c(O)c1C2=O)C[C@](O)(C(=O)CO)C[C@H]3O[C@@H]1C[C@@H](NC(=O)CCCCCN(C)C2(c3ccc(F)cc3)CC3CCC2C3)[C@H](O)[C@@H](C)O1 (stereo partly drawn) | 73.5% | 33.9% | 62.8% | 68.7% | -77.4% (active) | 52.6% | 54.6% |  | -27.7% (active) | 
O=C(Nc1cccc2[nH]c(C(F)(F)F)nc12)c1ccc(-n2cnnn2)cc1 |  |  | 75.9% | 108% | 99.5% | 95.4% | 83.1% | 28.6% | 32.4% | 108
CC(=O)O[C@H]1[C@@H]2OC(=O)C(CSc3ccccc3)[C@@H]2C[C@H]2O[C@]2(C)CC/C=C(\C)CCC[C@@H]1C (stereo partly drawn) | 35.6% |  | 11.7% | -5.98% (active) | 33.5% | 2.92% (active) | 116% | 52.4% | 22.7% | 31.6
Cc1cc(N2CCN(c3ccnc4cc(Cl)ccc34)CC2)nc(N2CCOCC2)n1 | 105% |  | 44.7% | 89.9% | 86.1% | 85.9% | 37.2% |  | 66.7% | 86
C=CCSSC1N=CNc2nc[nH]c21 (stereo not drawn) |  | 93.8% | 35.7% | 29.5% | 42.6% | 9.26% (active) | 50.1% |  |  | 72.9
CN(C)CCCNc1c2ccccc2nc2ccccc12 | 99.9% |  | 103% | 81.6% | 100% | 106% | 102% | 86.9% | 83.3% | 95.8
COc1ccc(C(=O)c2sc3nc(C)cc(C)c3c2N)cc1OC |  |  | 87.3% | 88.7% | 88.2% | 99.5% | 87.5% | 98.2% | 96.4% | 102
Cn1ncc2c(=O)nc3c(-c4ccccc4)n[nH]n3c21 | 112% |  | 97.1% | 99.5% | 116% | 74.4% | 112% | 127% | 99.6% | 99.5
COc1ccc(Nc2cc(C)nc(N3CCN(c4ccnc5cc(Cl)ccc45)CC3)n2)cc1 | 48% |  | -0.534% (active) | 46.8% | 41.5% | 35.1% | -1.56% (active) | 16% | 11.1% | 40.9
OCCNc1nccc(N2CCN(c3ccnc4cc(Cl)ccc34)CC2)n1 | 84.1% |  | 47.7% | 94.4% | 92.5% | 77% | 15.5% | 66.5% | 52.4% | 84.5
O=C(N/N=C/c1ccccc1O)c1ccccc1Nc1ccnc(C(F)(F)F)c1 |  | 3.03% (active) | 7.98% (active) | 34.3% | 5.8% (active) | -15.9% (active) | -5.76% (active) |  | 5.72% (active) | 26.8
CC(=O)Oc1ccc(Cl)cc1CN(C(C)=O)C1CCCCC1 | 112% |  | 90.5% | 110% | 102% |  |  | 87.9% | 85.9% | 97.3
COc1cccc2c1C(=O)c1c(O)c3c(c(O)c1C2=O)C[C@](O)(C(=O)CO)C[C@H]3O[C@@H]1C[C@@H](NC(=O)CCCN(C)C2(c3ccc(F)cc3)CC3CCC2C3)[C@H](O)[C@@H](C)O1 (stereo partly drawn) | 47.1% | -46.3% (active) | 71.7% | 54.6% | -86% (active) | 61.9% | 52.5% |  | -37% (active) | 
